The text below walks through data of PubChem BioAssay.

Assay [1] is described as follows: growth inhibition of DIPG glioma cells, dose response, cell-based, JHH-DIPG-1, MIPE4.0, CellTiter-Glo, qHTS (AID 1347062; cut-off not given, nearly all actives have AC50 up to about 27 µM;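 on AC50: cells exposed to compound for two days before readout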). Conditions: JHH-DIPG-1 viability, CellTiter-Glo ATP luminescence. On the technique in general: In ATP-based viability assays light output follows the ATP content of the culture.
Assay [2] is described as follows: SU-DIPG-VI glioma cell viability, MIPE4.0 library, CellTiter-Glo luminescence, qHTS (AID 1347066).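 Further: cells exposed to compound for 48 hours before readout.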 Conditions: CellTiter-Glo ATP luminescence.
Assay [3] is described as follows: growth inhibition of DIPG glioma cells, dose response, cell-based, SU-DIPG-XIII, MIPE4.0, CellTiter-Glo, qHTS (AID 1347061; cut-off not given, nearly all actives have AC50 up to about 37 µM;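 further: cells exposed to compound for 48 hours before readout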). The settings on record: SU-DIPG-XIII viability, CellTiter-Glo ATP luminescence.
Assay [4] is described as follows: growth inhibition of DIPG glioma cells, dose response, cell-based, SU-DIPG-IV, MIPE4.0, CellTiter-Glo, qHTS (AID 1347063).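 Further: compound exposure lasted 48 hours before the viability readout.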 Conditions: SU-DIPG-IV viability, CellTiter-Glo ATP luminescence.
The nature of assay [5]: growth inhibition of DIPG glioma cells, dose response, cell-based, SU-DIPG-XIII, MIPE5.0, CellTiter-Glo, qHTS (AID 1347064; cut-off not given, nearly all actives have AC50 up to about 23 µM;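 on AC50: cells exposed to compound for 48 hours before the viability read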). Conditions: SU-DIPG-XIII viability, CellTiter-Glo ATP luminescence.
Assay [6] is described as follows: viability loss in pontine glioma line – cell-based, SU-DIPG-XXV, MIPE5.0, CellTiter-Glo, qHTS, dose response (AID 1347065; cut-off not given, nearly all actives have AC50 up to about 26 µM;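 further: cells exposed to compound for 48 hours before ATP readout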). The settings on record: CellTiter-Glo ATP luminescence.
Assay [7] can be described thus: JHH-DIPG-1 glioma cell viability, MIPE5.0 library, CellTiter-Glo luminescence, qHTS (AID 1347067; cut-off not given, nearly all actives have AC50 up to about 26 µM;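 further: cells exposed to compound for 48 hours before readout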). Conditions: JHH-DIPG-1 glioma viability, CellTiter-Glo ATP luminescence.
Assay [8] can be described thus: SU-DIPG-XXV glioma cell viability, MIPE5.0 library, qHTS (AID 1347068; cut-off not given, nearly all actives have IC50 up to about 30 µM;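 on IC50: cells exposed to compound for 48 hours before viability readout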). In general terms: In qHTS, concentration-response curves come from the screen itself.
Assay [9] is described as follows: sensitizers of A549 cells to miR-34 induction, primary screen, imaging, A549 dox-inducible miR-34, nuclei and caspase counts (AID 1347080;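 active means compounds whose cell count with miR-34 switched on is under 0.7 times the count with it off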). The settings on record: A549 miR-34 inducible, Hoechst nuclei count, 48 h.
Assay [10] can be described thus: survival rescue of mitochondrial mutant cells in low glucose, primary screen, MELAS cybrids, Rieske KO mouse fibroblasts, CellTiter-Glo (AID 1508586;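 active means mean z-score across replicates of 1.96 or higher in either the MELAS or the Rieske mutant cell line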;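 further: z relative to plate mean and SD of compound and empty wells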).

Molecules are shown by their SMILES. Inconclusive results are not listed. Active and inactive are the calls of the source. Unless noted, cut-off not given; nearly all actives show AC50 up to about 30 µM.

For `C=C[C@H]1CN2CCC1C[C@H]2[C@H](O)c1ccnc2ccccc12` (stereo partly specified), in assay [1], the AC50 is 20900 nM (active). Further, the outcome in [2] was inactive.

Turning to `COC[C@H]1OC(=O)c2coc3c2[C@@]1(C)C1=C(C3=O)[C@@H]2CC[C@H](O)[C@@]2(C)C[C@H]1OC(C)=O`, the AC50 was 16600 nM (active) in assay [3]; 1180 nM (active) in [4]; 9340 nM (active) in [5]; 1660 nM (active) in [6]; 14800 nM (active) in assay [2]; 5900 nM (active) in assay [7]. Besides, in assay [8], the compound was classed as inactive.

As for `CC(=O)OCC1=C(C(=O)O)N2C(=O)[C@@H](N)[C@@H]2SC1`, the compound was called inactive in assay [3] and in assay [2].

For `c1cc2c(cc1[C@H]1OC[C@H]3[C@@H]1CO[C@@H]3c1ccc3c(c1)OCO3)OCO2`, the result in [1] and in [2] was inactive.

Consider `C[C@H]([C@H](O)CCC(C)(C)O)[C@H]1CC[C@@]2(O)C3=CC(=O)[C@@H]4C[C@@H](O)[C@@H](O)C[C@]4(C)[C@H]3CC[C@]12C`, for which the call in [3], in assay [1], in assay [4] and in assay [2] was inactive.

Regarding `C[C@@H]1O[C@@H](O[C@@H]2C=C3CC[C@H]4[C@@H](CC[C@]5(C)[C@H](c6ccc(=O)oc6)CC[C@@]45O)[C@@]3(C)CC2)[C@H](O)[C@H](O)[C@@H]1O`, the AC50 in assay [3] is 9.35 nM (active); in [1], 4.69 nM (active); in assay [4], 20.9 nM (active); in [2], 7.43 nM (active).

Turning to `CO[C@H]1CCC(O[C@H]2C[C@H]([C@]3(C)CC[C@]4(C[C@H](O)[C@@H](C)[C@@H]([C@@H](C)/C=C(\C)C(=O)[C@H](C)C[C@H](C)C(=O)O)O4)O3)O[C@]3(O[C@@H]([C@H]4O[C@@](O)(CO)[C@H](C)C[C@@H]4C)C[C@@H]3C)[C@@H]2C)O[C@@H]1C` (stereo partly specified), the AC50 in assay [3] was 3320 nM (active); in [1] it was 1480 nM (active); in [5], 1660 nM (active); in assay [6], 742 nM (active); in assay [2], 526 nM (active); in assay [7], 742 nM (active). In addition, in [8], the IC50 is 934 nM (active).

Consider `Cc1sc2c(c1C)C(c1ccc(Cl)cc1)=N[C@@H](CC(=O)OC(C)(C)C)c1nnc(C)n1-2`, for which the AC50 in assay [3] was 18700 nM (active); in assay [6] it was 2630 nM (active); in [7], 16600 nM (active).

On to `CNC(=O)N1N=C(c2ccc(N)cc2)c2cc3c(cc2CC1C)OCO3` (stereo unspecified), for which the compound was classed as inactive in [1] and in assay [2].

As to `CC[C@@H]1[C@@H](C)O[C@@](O)([C@@H](C)[C@H](O)[C@H](C)[C@H]2OC(=O)/C=C/C=C/[C@H](C)[C@@H]([C@@H](C)[C@@H](O)[C@H](C)[C@@]3(O)C[C@@H](O[C@H]4C[C@H](O)[C@H](O)[C@H](C)O4)[C@H](CC)[C@@H](C)O3)OC(=O)/C=C/C=C/[C@@H]2C)C[C@H]1O[C@H]1C[C@H](O)[C@H](O)[C@H](C)O1`, the AC50 in assay [1] is 590 nM (active); in assay [4], 743 nM (active); in assay [2], 469 nM (active).

For the compound `CC(C)N[C@@H]1CCn2c(=O)[nH]c3cccc(c32)[C@H]1O`, the half-maximal activity concentration (AC50) in assay [3] is 7430 nM (active); in assay [1] it was 14800 nM (active); in assay [4], 743 nM (active); in [2], 23500 nM (active).

With `CCN(CC)C(=O)c1ccc(C2=CC3(CCNCC3)Oc3cccc(O)c32)cc1`, the result in [3], in assay [4], in assay [5], in assay [2] and in assay [7] was inactive. Also, the fold change in assay [9] (stronger effect = lower value, cell number ratio, induced over uninduced) is 0.925 (inactive); in assay [9] (measured here: relative caspase fold change +Dox/-Dox), 0.955. The cell count in assay [9] (measured here: total cells with miR-34 induction, stronger effect = lower value) was 8090; in assay [9] (measured here: total cells without miR-34 induction) it was 8740. In addition, the z-score was -0.509 (inactive) in assay [10] (MELAS cybrid survival, CellTiter-Glo 48 h, stronger effect = higher value) and 0.582 in [10] (Rieske KO mouse fibroblast survival, CellTiter-Glo 72 h).

The term AC50 denotes the midpoint of the concentration-response curve, whichever way the signal moves. The IC50 is the concentration that gives 50% inhibition.
